The list is not random: actives were taken first. Their share in the collection is about 2.4%.
SENP8 block-1: inhibitors of human SENP8 protease; Q96LD8; purified SENP8, Z-RLRGG-aminoluciferin cleavage, luminescence; inhibition, % at 10 µM; actives 1.2% (n = 330,000); in the data active = inhibition above about 50%
Target sequence (Q96LD8 whole entry, looked up): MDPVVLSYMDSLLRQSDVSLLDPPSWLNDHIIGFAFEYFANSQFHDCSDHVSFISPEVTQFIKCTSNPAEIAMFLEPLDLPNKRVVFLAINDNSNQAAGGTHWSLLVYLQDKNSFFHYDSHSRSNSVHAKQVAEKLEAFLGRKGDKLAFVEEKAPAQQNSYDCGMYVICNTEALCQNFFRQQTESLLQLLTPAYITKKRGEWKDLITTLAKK
SENP7 inh: inhibitors of human SENP7 protease. inhibition, % at 5 µM. actives 1.5% (n = 330,000). recombinant SENP7, Z-RLRGG-aminoluciferin luminescence, 40 min;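 active = inhibition above about 50% at the single test dose, limit read from the data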;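 note: plate controls were DMSO with enzyme for no effect and no enzyme buffer wells for full effect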
SENP6 block: blocks the human protease SENP6; inhibition, % at 10 µM; Recombinant SENP6 catalytic domain, aminoluciferin luminescence; actives 1.8% (n = 330,000); Q9GZR1; AID 2599;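 active = inhibition above about 50% at the single tested dose, limit read from the data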;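 note: plate controls were DMSO wells with enzyme for no effect and DMSO wells lacking enzyme for full effect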
SENP8 block-2: SENP8 (human) protease inhibition | Q96LD8 | recombinant SENP8, Nedd8 substrate fluorescence | inhibition, % at 20 µM | actives 0.64% (n = 360,000); in the data active = inhibition mostly above about 40%, no sharp cut-off; inactive = mostly below about 27%
Platelet DG rel: platelet dense granule release activity | human platelet-rich plasma, SFLLRN dense granule ATP release, luminescence | inhibition, %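 (compounds screened at 7.5 µM in platelet-rich plasma)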 | actives 0.22% (n = 300,000);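 active = mean replicate score, as percent of positive control, at or above 50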
SENP8 conf: human SENP8 inhibition, confirmed. Recombinant SENP8, Z-RLRGG-aminoluciferin luminescence, 60 min. actives 40% (n = 6,200). AID 488912. shares compounds with SENP7 inh. inhibition, % at 12.5 µM;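 active = mean inhibition across replicates above about 50%, limit read from the data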
SENP6 conf: confirmation of human SENP6 protease inhibitors; shares compounds with SENP7 inh; recombinant SENP6, Z-RLRGG-aminoluciferin luminescence; inhibition, % at 12.5 µM; actives 58% (n = 6,200)
SENP7 conf: confirmation of human SENP7 protease inhibitors. shares compounds with SENP7 inh. recombinant SENP7, Z-RLRGG-aminoluciferin luminescence, 40 min. inhibition, % at 12.5 µM. actives 69% (n = 6,200)
Casp3 SENP sel: selectivity test for SENP inhibitors: human caspase-3 inhibition; shares compounds with SENP7 inh; purified caspase-3, Z-DEVD-aminoluciferin luminescence, 60 min; inhibition, % at 12.5 µM; actives 60% (n = 6,200); AID 488918;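 active = mean inhibition above about 50%, limit read from the data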;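 note: plate controls were enzyme with DMSO for no effect and wells without caspase-3 for full effect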
Target sequence (P42574 28-227 limits assumed): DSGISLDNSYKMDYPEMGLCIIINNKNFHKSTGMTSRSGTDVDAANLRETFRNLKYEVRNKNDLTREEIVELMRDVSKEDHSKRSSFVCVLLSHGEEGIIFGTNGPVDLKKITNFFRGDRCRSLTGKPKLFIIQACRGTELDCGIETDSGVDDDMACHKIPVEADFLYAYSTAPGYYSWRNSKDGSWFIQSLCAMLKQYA
SENP luc ctr: luminescence interference (SENP counter-screen); shares compounds with SENP7 inh; inhibition, % at 12.5 µM; Pre-incubated SENP8/Z-RLRGG-aminoluciferin, luciferase luminescence interference; actives 39% (n = 6,200); AID 488919;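 active = mean inhibition above about 50% when retested at one dose, limit read from the data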;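 note: plate controls were DMSO wells with completed reaction for no effect and substrate without enzyme for full effect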
* hit, by the source's call.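 Rule for the calls, unless noted: active = mean inhibition above about 50% in the one-dose retest (limit read from the data); inactive = the rest.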

How did CC1=NN(c2ccc(C)cc2)C(=O)/C1=C/c1ccc(-c2cc([N+](=O)[O-])ccc2O)o1 do in these assays?
SENP8 block-1: 1.3; SENP7 inh: -8.8; SENP6 block: 18.4; SENP8 block-2: 28.3; Platelet DG rel: 1.7

Results for O=C(NCc1cccnc1)c1ccc(-c2ccccc2[N+](=O)[O-])o1 ?
SENP8 block-1: 4.0; SENP7 inh: 1.8; SENP6 block: -3.0; SENP8 block-2: 10.8; Platelet DG rel: 2.7

Results for COc1ccc(/C=C/C(=O)c2ccc(O)cc2)cc1CN1CCOCC1 ?
SENP8 block-1: -3.9; SENP7 inh: -5.1; SENP6 block: -5.9; SENP8 block-2: -21.0; Platelet DG rel: 11.0

What do the screens show for `CCc1cccc(CC)c1NC(=O)CN1CCc2cc(OC)c(OC)cc2C1`?
SENP8 block-1: 3.9; SENP7 inh: 1.3; SENP6 block: 0.7; SENP8 block-2: 17.2; Platelet DG rel: 1.8

What do the screens show for `Cc1cccc2cc(/C=N/Nc3ccc(C(=O)O)cc3)c(Cl)nc12`?
SENP8 block-1: 76.6*; SENP7 inh: 5.1; SENP6 block: 83.2*; SENP8 block-2: -32.2; Platelet DG rel: 4.2; SENP8 conf: 88.0*; SENP6 conf: 89.5*; SENP7 conf: 89.1*; Casp3 SENP sel: 72.0*; SENP luc ctr: 20.8

How did CCn1nc(C)cc1C(=O)N1CCCC(C(=O)c2ccccc2SC)C1 (centres undefined) do in these assays?
SENP8 block-1: -5.4; SENP7 inh: 2.3; SENP6 block: -25.9; SENP8 block-2: 1.7; Platelet DG rel: 6.5

Results for CC1CN(C(=O)c2cc(-c3ccc(Cl)s3)nc3ccccc23)CC(C)O1 (centres undefined) ?
SENP8 block-1: -1.0; SENP7 inh: 7.0; SENP6 block: 4.7; SENP8 block-2: -469.2; Platelet DG rel: -1.7

What do the screens show for `N#Cc1c(/N=C/c2cccs2)sc2c1CCC2`?
SENP8 block-1: 79.2*; SENP7 inh: 94.9*; SENP6 block: 64.6*; SENP8 block-2: 28.3; Platelet DG rel: 7.5; SENP8 conf: 35.3; SENP6 conf: 34.9; SENP7 conf: 22.0; Casp3 SENP sel: 33.5; SENP luc ctr: 22.4

Results for COc1c(Cl)cccc1-c1cn2ccc(C)cc2n1 ?
SENP8 block-1: 84.0*; SENP7 inh: 94.0*; SENP6 block: 90.2*; SENP8 block-2: -366.8; Platelet DG rel: 17.6; SENP8 conf: 90.4*; SENP6 conf: 91.0*; SENP7 conf: 100.3*; Casp3 SENP sel: 89.6*; SENP luc ctr: 30.1

How did Cc1ccc(NC(=O)c2oc3ccc(Br)cc3c2C)cc1S(=O)(=O)N1CCOCC1 do in these assays?
SENP8 block-2: -10.3

How did COc1ccc(C(=O)Nc2nc3c(s2)Cc2cc(OC)ccc2-3)cc1 do in these assays?
SENP8 block-1: 89.6*; SENP7 inh: 93.3*; SENP6 block: 81.7*; SENP8 block-2: -59.0; Platelet DG rel: 6.1; SENP8 conf: 28.6; SENP6 conf: 67.6*; SENP7 conf: 50.3*; Casp3 SENP sel: 18.9; SENP luc ctr: 4.2

Results for C=CCn1c2ccccc2c(=O)c2cc(C#Cc3ccccn3)ccc21 ?
SENP8 block-1: 55.6*; SENP7 inh: 43.3; SENP6 block: 72.1*; SENP8 block-2: -498.3; SENP8 conf: 61.3*; SENP6 conf: 66.5*; SENP7 conf: 81.7*; Casp3 SENP sel: 40.5; SENP luc ctr: 31.7

What do the screens show for `Cc1ccc(C2=Nc3ccccc3N=C(c3ccc([N+](=O)[O-])cc3)C2)c(O)c1`?
SENP8 block-1: -5.4; SENP7 inh: -6.1; SENP6 block: -24.8; SENP8 block-2: -123.6; Platelet DG rel: 5.2

Screening results (PubChem)
